Source: the supplement of paper PMC10849652
Of roughly 8,800 targets only a part is listed; those with a hit were picked by preference. About 0.5% of all pairs of compound and target were hits.

Assays:
Test in all cases: log2 fold change, soluble protein after heating vs DMSO (PISA); higher = thermal stabilisation; K562 lysate, 10 uM; active = over 0.2 and 3.5 SD of the protein, either way, in both replicates (recomputed)
[1] = compound: CN1CC[C@H](c2c(O)cc(O)c3c(=O)cc(-c4ccccc4Cl)oc23)[C@H](O)C1 [alvocidib]
In short: (§1)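 K562 pellets were dounce-homogenised in PBS pH 7.4 with 1 mM MgCl2, and the crude extract at 1 mg/mL protein was treated with 10 μM compound for 30 min. Aliquots were heated for 3 min across 48°C-58°C, pooled, and brought to 0.5% NP-40 at 4°C; soluble protein was the supernatant after 21,000xg for 90 min. Soluble protein was quantified by TMTpro 16plex LC-MS/MS with channel sums equalised, and reported as log2 fold change in thermal stability against DMSO controls, with values from duplicates.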

[2] = compound: CN1CCc2c(c3ccccc3n2Cc2ccc(C(=O)NO)cc2)C1 [Tubastatin A]
In short: as §1

[3] = compound: CNC(=O)C1=CC=CC=C1NC2=NC(=NC=C2Cl)NC3=C(C=C(C=C3)N4CCOCC4)OC
In short: as §1

[4] = compound: CNC(=O)c1ccc(Nc2ncc(C(F)(F)F)c(NCc3nccnc3N(C)S(C)(=O)=O)n2)cc1 [defactinib]
In short: as §1

[5] = compound: CNc1nc(-c2ccc3c(N)n[nH]c3c2)cc(N2C[C@@H](C(=O)NC3CCCCC3)CC[C@H]2C)n1
In short: as §1

[6] = compound: COC(=O)N[C@@H](C)CNc1nccc(-c2cn(C(C)C)nc2-c2cc(Cl)cc(NS(C)(=O)=O)c2F)n1 [encorafenib]
In short: as §1

[7] = compound: COC(=O)[C@H](CCSC)NC(=O)C1=C(C=C(C=C1)NC[C@H](CS)N)C2=CC=CC=C2
In short: as §1

[8] = compound: COc1cc(Nc2ncc3c(n2)-c2ccc(Cl)cc2C(c2c(F)cccc2OC)=NC3)ccc1C(=O)O [alisertib]
In short: as §1

[9] = compound: COc1cc2nc(-c3cc(F)ccc3O)nc(N[C@@H]3CNC[C@H]3C(C)(C)O)c2cc1OC
In short: as §1

[10] = compound: COc1cc2ncnc(Nc3ccc(F)c(Cl)c3)c2cc1OCCCN1CCOCC1 [gefitinib]
In short: as §1

[11] = compound: CS(=O)(=O)CCNCc1ccc(-c2ccc3ncnc(Nc4ccc(OCc5cccc(F)c5)c(Cl)c4)c3c2)o1 [lapatinib]
In short: as §1

[12] = compound: CS(=O)(=O)N1CCN(Cc2cc3nc(-c4cccc5[nH]ncc45)nc(N4CCOCC4)c3s2)CC1 [pictilisib]
In short: as §1

[13] = compound: C[C@@H](Oc1cc(-c2cnn(C3CCNCC3)c2)cnc1N)c1c(Cl)ccc(F)c1Cl [crizotinib]
In short: as §1

[14] = compound: C[C@H](C1=CC=C(C=C1)C(=O)NC2=C3C=CNC3=NC=C2)N
In short: as §1

[15] = compound: C[C@H](Nc1ncnc2nc[nH]c12)c1cc2cccc(Cl)c2c(=O)n1-c1ccccc1 [duvelisib]
In short: as §1

[16] = compound: Cc1cc(Nc2cc(CN3CCOCC3)c3nc(C)c(Cc4ccc(Cl)cc4F)n3n2)n[nH]1 [gandotinib]
In short: as §1

[17] = compound: Cc1cc(Nc2cc(N3CCN(C)CC3)nc(Sc3ccc(NC(=O)C4CC4)cc3)n2)n[nH]1 [tozasertib]
In short: as §1

[18] = compound: Cc1ccc(-n2nc(C(C)(C)C)cc2NC(=O)Nc2ccc(OCCN3CCOCC3)c3ccccc23)cc1 [doramapimod]
In short: as §1

[19] = compound: Cc1ccc(NC(=O)c2ccc(CN3CC[C@H](N(C)C)C3)c(C(F)(F)F)c2)cc1Nc1nccc(-c2cncnc2)n1 [bafetinib]
In short: as §1

[20] = compound: Cc1cccc(CC(=O)N2CCc3c2ccc(-c2cn(C)c4ncnc(N)c24)c3F)n1
In short: as §1

Measured: log2 fold change

MACO1 (UniProt Q8N5G2)
inactive: [1] -0.003 | [2] -0.003 | [3] -0.012 | [4] 0.01 | [5] 0.119 | [6] -0.101 | [7] -0.016 | [8] -0.024 | [9] -0.005 | [10] 0.04 | [11] 0.016 | [12] 0.041 | [13] 0.003 | [14] -0.019 | [15] 0.015 | [16] -0.008 | [17] 0.138 | [18] -0.035 | [19] -0.001 | [20] -0.001

LETM1 (UniProt O95202)
inactive: [1] -0.046 | [2] -0.033 | [3] 0.018 | [4] -0.007 | [5] -0.027 | [6] -0.001 | [7] -0.018 | [8] -0.022 | [9] -0.166 | [10] -0.04 | [11] -0.001 | [12] 0.004 | [13] -0.043 | [14] 0.015 | [15] -0.018 | [16] 0.03 | [17] 0.005 | [18] -0.01 | [19] -0.049 | [20] -0.085

KNL1 (UniProt Q8NG31)
inactive: [1] -0.008 | [2] -0.073 | [3] 0.024 | [4] -0.007 | [5] 0.018 | [6] 0.043 | [7] 0.055 | [8] -0.032 | [9] 0.004 | [10] 0.008 | [11] 0.007 | [12] -0.031 | [13] -0.015 | [14] -0.011 | [15] -0.001 | [16] -0.032 | [17] -0.027 | [18] 0.008 | [19] -0.017 | [20] 0.016

LDAH isoform 2 (UniProt Q9H6V9)
inactive: [1] 0.003 | [2] -0.124 | [3] -0.012 | [4] 0.012 | [5] -0.027 | [6] -0.03 | [7] 0.048 | [8] 0 | [9] -0.036 | [10] 0.004 | [11] 0.014 | [12] 0.006 | [13] -0.062 | [14] -0.016 | [15] 0.008 | [16] -0.036 | [17] 0.06 | [18] 0.021 | [19] -0.01 | [20] 0.143

MGST3 (UniProt O14880)
Sequence of UniProt O14880 (O14880 whole entry, looked up): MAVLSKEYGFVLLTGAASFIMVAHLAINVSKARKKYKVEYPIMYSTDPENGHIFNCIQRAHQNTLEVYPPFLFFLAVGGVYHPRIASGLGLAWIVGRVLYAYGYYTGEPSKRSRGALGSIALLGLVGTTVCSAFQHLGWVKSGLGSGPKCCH
inactive: [1] 0.071 | [2] 0.043 | [3] 0.054 | [4] 0 | [5] 0.029 | [6] -0.04 | [7] 0.052 | [8] 0.026 | [9] -0.005 | [10] -0.038 | [11] 0.01 | [12] -0.017 | [13] 0.004 | [14] 0.23 | [15] -0.02 | [16] -0.078 | [17] -0.035 | [18] -0.025 | [19] -0.048 | [20] -0.087

MMS19 isoform 8 (UniProt Q96T76)
inactive: [1] 0.008 | [2] -0.144 | [3] 0 | [4] -0.027 | [5] 0.007 | [6] 0.014 | [7] 0.128 | [8] 0.002 | [9] 0.001 | [10] -0.022 | [11] -0.03 | [12] -0.04 | [13] -0.074 | [14] 0.049 | [15] -0.003 | [16] -0.101 | [17] -0.004 | [18] 0.023 | [19] -0.066 | [20] 0.004

LUC7L (UniProt Q9NQ29)
Sequence of UniProt Q9NQ29 (Q9NQ29 whole entry, looked up): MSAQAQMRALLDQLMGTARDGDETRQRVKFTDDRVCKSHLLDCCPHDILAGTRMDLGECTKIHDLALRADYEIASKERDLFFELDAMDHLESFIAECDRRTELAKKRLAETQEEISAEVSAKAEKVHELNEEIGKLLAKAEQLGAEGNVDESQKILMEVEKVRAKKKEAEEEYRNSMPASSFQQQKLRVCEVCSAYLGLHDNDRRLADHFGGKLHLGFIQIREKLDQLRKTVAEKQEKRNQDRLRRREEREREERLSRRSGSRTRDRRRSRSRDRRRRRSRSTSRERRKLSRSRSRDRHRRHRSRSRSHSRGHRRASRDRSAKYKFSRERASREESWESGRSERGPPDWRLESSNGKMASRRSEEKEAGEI
inactive: [2] 0.015 | [3] -0.117 | [4] -0.075 | [5] 0.002 | [6] 0.065 | [7] -0.039 | [8] 0.033 | [9] 0.01 | [10] 0.037 | [11] -0.022 | [12] -0.009 | [13] 0.097 | [14] -0.097 | [15] 0.006 | [17] 0.012 | [18] -0.028 | [19] -0.022 | [20] 0.023
active: [1] -0.259 | [16] -0.32

MAP3K4 (UniProt Q9Y6R4)
Sequence of UniProt Q9Y6R4 (Q9Y6R4 whole entry, looked up): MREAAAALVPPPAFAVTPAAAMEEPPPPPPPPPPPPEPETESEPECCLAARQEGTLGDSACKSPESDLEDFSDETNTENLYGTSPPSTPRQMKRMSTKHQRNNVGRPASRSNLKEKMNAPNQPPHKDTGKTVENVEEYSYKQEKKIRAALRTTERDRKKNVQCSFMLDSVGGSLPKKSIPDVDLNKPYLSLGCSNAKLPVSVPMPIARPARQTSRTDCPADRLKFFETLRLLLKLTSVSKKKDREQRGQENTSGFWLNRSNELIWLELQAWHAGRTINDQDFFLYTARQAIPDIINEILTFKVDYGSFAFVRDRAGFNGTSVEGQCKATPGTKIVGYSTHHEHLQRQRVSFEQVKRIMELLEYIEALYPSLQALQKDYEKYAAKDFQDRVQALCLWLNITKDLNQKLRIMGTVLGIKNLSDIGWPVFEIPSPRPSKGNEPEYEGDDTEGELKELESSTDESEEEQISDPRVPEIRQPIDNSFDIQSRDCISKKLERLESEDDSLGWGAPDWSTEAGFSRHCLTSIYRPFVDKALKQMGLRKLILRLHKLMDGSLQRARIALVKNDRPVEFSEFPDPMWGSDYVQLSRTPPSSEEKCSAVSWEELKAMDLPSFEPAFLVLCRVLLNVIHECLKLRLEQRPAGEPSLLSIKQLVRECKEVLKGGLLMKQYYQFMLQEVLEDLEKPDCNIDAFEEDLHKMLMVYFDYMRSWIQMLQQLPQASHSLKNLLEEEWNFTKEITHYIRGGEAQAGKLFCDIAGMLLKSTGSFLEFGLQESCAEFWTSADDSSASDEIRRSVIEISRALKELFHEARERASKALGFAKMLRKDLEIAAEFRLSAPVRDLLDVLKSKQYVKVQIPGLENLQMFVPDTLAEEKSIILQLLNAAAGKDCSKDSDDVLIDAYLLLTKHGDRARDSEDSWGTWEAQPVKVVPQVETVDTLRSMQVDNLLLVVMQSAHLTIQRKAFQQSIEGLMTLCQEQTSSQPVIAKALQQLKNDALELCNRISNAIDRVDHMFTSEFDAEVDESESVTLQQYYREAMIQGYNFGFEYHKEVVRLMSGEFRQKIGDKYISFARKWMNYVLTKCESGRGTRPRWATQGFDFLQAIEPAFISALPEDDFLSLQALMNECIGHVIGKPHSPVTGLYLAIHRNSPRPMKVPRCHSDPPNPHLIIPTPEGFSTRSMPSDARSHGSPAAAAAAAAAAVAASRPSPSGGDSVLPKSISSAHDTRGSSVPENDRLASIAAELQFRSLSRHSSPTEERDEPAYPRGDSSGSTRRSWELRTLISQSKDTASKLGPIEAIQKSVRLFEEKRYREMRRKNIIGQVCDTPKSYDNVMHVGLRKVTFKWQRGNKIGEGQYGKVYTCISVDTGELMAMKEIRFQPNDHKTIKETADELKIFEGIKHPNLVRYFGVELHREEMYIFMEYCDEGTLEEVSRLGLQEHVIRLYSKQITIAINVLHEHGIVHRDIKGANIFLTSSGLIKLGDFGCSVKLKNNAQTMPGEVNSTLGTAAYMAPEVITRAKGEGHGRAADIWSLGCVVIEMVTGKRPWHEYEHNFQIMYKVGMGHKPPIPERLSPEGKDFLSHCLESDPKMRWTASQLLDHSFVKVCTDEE
inactive: [1] -0.027 | [2] -0.113 | [4] 0.071 | [5] -0.018 | [6] -0.171 | [7] 0.128 | [8] -0.028 | [9] -0.045 | [10] 0.081 | [11] -0.02 | [12] 0.009 | [13] 0.033 | [14] 0.064 | [15] -0.017 | [16] 0.034 | [17] 0.092 | [18] 0.073 | [19] -0.031 | [20] -0.041
active: [3] 0.366

MIF4GD isoform 3 (UniProt A9UHW6)
Sequence of UniProt A9UHW6 (A9UHW6 whole entry, looked up): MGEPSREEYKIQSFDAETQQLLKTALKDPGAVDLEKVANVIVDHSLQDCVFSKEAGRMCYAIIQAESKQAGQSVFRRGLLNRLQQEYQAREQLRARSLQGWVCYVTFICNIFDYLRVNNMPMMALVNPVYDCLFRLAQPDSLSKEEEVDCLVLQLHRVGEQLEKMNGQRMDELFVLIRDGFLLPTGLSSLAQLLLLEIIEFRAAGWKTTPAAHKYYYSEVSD
inactive: [1] 0.021 | [2] 0.014 | [3] 0.002 | [4] -0.01 | [5] -0.066 | [6] -0.012 | [7] 0.01 | [8] -0.037 | [9] 0.007 | [10] 0.049 | [11] -0.008 | [12] -0.054 | [13] 0.012 | [14] 0.023 | [15] 0.041 | [16] 0.021 | [17] 0.005 | [18] 0.025 | [19] -0.03 | [20] 0.013

METTL2A (UniProt Q96IZ6)
Sequence of UniProt Q96IZ6 (Q96IZ6 whole entry, looked up): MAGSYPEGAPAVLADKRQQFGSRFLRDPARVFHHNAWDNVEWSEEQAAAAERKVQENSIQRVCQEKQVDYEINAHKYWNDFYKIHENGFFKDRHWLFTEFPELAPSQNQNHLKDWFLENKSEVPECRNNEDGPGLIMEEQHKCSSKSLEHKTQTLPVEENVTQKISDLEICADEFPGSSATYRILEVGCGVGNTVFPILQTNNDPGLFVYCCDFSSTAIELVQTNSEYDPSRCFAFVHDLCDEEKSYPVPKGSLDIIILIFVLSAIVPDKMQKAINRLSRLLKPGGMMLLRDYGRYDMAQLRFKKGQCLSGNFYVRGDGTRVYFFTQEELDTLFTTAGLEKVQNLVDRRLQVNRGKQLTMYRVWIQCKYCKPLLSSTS
inactive: [1] 0.023 | [2] -0.079 | [3] 0.058 | [4] 0.019 | [5] -0.028 | [6] -0.007 | [7] 0.055 | [8] -0.057 | [9] 0.029 | [10] 0.04 | [11] -0.001 | [12] -0.049 | [13] -0.026 | [14] 0.056 | [15] 0.052 | [16] -0.065 | [17] 0.029 | [18] 0.035 | [19] -0.017 | [20] -0.065

MBOAT2 (UniProt Q6ZWT7)
Sequence of UniProt Q6ZWT7 (Q6ZWT7 whole entry, looked up): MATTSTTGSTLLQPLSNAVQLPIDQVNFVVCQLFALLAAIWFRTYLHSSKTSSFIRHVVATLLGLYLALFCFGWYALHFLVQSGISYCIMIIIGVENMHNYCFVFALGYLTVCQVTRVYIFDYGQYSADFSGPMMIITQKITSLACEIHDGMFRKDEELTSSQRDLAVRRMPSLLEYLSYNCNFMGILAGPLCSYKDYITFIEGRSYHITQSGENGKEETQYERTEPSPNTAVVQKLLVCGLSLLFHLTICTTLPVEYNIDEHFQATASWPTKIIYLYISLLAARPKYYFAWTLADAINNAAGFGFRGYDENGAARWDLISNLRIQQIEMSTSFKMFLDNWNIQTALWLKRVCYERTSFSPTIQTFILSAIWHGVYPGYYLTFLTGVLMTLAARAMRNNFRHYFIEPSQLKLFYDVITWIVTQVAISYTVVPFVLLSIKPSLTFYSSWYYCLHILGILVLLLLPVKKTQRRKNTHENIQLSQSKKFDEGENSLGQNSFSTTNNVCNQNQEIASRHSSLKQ
inactive: [1] -0.024 | [2] 0 | [3] 0.079 | [4] 0.002 | [5] -0.025 | [6] 0.156 | [7] -0.073 | [8] -0.003 | [9] 0.034 | [10] 0.064 | [11] -0.067 | [12] 0.061 | [13] -0.005 | [14] -0.175 | [15] 0.009 | [17] 0.106 | [18] -0.12 | [19] -0.049 | [20] 0.281
active: [16] 0.319

MLH1 (UniProt P40692)
inactive: [1] 0.011 | [2] -0.167 | [3] -0.039 | [4] 0.004 | [5] -0.013 | [6] 0.044 | [7] 0.129 | [8] -0.01 | [9] 0.048 | [10] -0.053 | [11] -0.006 | [12] 0.001 | [13] -0.085 | [14] -0.035 | [15] 0.016 | [16] -0.04 | [17] -0.043 | [18] 0.013 | [19] -0.063 | [20] 0.038

MAPKAPK2 (UniProt P49137)
Sequence of UniProt P49137 (P49137 whole entry, looked up): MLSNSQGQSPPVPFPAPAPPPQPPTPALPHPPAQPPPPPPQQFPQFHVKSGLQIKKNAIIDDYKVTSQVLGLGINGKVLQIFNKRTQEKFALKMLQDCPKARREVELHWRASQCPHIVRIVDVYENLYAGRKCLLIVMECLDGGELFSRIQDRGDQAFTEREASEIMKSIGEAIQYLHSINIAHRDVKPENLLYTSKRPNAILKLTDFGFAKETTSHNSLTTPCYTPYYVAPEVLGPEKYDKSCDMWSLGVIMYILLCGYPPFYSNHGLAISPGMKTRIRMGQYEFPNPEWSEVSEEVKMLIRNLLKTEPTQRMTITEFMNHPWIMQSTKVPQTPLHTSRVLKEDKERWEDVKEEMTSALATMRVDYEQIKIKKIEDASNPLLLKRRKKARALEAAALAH
inactive: [1] 0.069 | [2] -0.078 | [3] 0.077 | [4] -0.059 | [5] 0.025 | [6] -0.026 | [7] 0.046 | [8] -0.023 | [9] 0.114 | [10] -0.013 | [11] -0.04 | [12] -0.05 | [13] -0.014 | [14] 0.046 | [15] 0.033 | [16] -0.03 | [17] 0.004 | [18] 0.092 | [19] -0.037 | [20] 0.018

MOSPD2 (UniProt Q8NHP6)
Sequence of UniProt Q8NHP6 (Q8NHP6 whole entry, looked up): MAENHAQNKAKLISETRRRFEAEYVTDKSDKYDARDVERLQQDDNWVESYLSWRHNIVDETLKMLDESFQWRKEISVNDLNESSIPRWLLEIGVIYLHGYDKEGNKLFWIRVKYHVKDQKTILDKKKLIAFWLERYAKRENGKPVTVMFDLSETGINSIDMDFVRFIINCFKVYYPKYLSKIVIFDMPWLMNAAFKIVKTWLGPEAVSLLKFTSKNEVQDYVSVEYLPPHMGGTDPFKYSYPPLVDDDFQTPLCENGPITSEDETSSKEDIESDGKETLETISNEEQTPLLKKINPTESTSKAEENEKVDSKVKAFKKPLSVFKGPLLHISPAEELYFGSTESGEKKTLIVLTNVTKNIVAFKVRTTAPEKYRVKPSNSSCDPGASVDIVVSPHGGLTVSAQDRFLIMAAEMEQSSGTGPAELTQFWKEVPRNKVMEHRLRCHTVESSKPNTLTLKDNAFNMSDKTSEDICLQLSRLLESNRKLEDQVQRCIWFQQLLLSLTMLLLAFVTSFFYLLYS
inactive: [1] -0.028 | [2] -0.034 | [3] -0.03 | [4] 0.11 | [5] -0.015 | [6] 0.053 | [7] -0.026 | [8] 0.125 | [9] -0.027 | [10] -0.039 | [11] 0.01 | [12] -0.036 | [13] -0.041 | [14] -0.076 | [15] -0.02 | [16] 0.003 | [17] 0.021 | [18] 0.022 | [19] -0.009 | [20] 0.1

MIPEP (UniProt Q99797)
Sequence of UniProt Q99797 (Q99797 whole entry, looked up): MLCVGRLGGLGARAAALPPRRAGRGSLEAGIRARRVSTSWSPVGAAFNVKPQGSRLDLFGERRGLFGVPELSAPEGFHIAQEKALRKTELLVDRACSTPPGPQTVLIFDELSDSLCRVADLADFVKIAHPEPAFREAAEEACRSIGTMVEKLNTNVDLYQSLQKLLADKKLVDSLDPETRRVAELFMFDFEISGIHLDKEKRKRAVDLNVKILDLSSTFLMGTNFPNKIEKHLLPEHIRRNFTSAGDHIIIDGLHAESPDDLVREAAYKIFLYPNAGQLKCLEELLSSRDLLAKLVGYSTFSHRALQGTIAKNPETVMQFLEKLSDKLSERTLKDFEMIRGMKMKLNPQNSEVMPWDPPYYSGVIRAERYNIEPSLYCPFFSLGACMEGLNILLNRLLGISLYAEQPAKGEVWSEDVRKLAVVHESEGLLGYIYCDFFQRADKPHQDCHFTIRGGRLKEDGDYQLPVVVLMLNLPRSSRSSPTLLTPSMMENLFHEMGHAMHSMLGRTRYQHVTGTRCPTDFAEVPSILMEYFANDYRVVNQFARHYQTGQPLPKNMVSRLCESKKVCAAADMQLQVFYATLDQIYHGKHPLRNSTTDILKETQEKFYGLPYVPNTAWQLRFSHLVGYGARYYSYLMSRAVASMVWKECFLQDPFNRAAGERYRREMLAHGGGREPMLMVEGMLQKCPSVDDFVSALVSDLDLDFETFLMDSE
inactive: [1] 0.027 | [2] 0.011 | [3] -0.03 | [4] 0.025 | [5] -0.067 | [6] -0.012 | [7] 0.154 | [8] -0.038 | [9] -0.009 | [10] -0.007 | [11] -0.013 | [12] -0.031 | [13] 0.041 | [14] -0.004 | [15] -0.022 | [16] -0.049 | [17] 0.072 | [18] -0.059 | [19] 0.016 | [20] 0.04

MRPL35 (UniProt Q9NZE8)
inactive: [1] 0.057 | [2] -0.226 | [3] 0.01 | [4] 0.014 | [5] 0.033 | [8] 0.01 | [9] -0.072 | [10] 0.009 | [11] 0.051 | [12] 0.001 | [13] 0.01 | [14] -0.207 | [15] -0.054 | [16] 0 | [18] -0.023 | [19] -0.02 | [20] 0.039
